ChEMBL document CHEMBL5724796, “Tm Shift (DSF) assay results for EUbOPEN Chemogenomics Library” (2024)
Values joined by “and” are separate entries in the source; they are usually repeats but may differ in a detail not shown here. Equal entries are not always repeated.

Experiments:
Conditions in all cases: Compound concentration 20.0 uM
[1] = molecular target: Tyrosine-protein kinase ABL1 (Homo sapiens) (UniProt P00519)
[2] = molecular target: Bromodomain-containing protein 4 (Homo sapiens) (UniProt O60885)
[3] = molecular target: Cyclin-dependent kinase 2 (Homo sapiens) (UniProt P24941)
[4] = molecular target: Casein kinase I isoform delta (Homo sapiens) (UniProt P48730)
Casein kinase I isoform delta (Homo sapiens), sequence (P48730 whole entry, looked up, canonical isoform): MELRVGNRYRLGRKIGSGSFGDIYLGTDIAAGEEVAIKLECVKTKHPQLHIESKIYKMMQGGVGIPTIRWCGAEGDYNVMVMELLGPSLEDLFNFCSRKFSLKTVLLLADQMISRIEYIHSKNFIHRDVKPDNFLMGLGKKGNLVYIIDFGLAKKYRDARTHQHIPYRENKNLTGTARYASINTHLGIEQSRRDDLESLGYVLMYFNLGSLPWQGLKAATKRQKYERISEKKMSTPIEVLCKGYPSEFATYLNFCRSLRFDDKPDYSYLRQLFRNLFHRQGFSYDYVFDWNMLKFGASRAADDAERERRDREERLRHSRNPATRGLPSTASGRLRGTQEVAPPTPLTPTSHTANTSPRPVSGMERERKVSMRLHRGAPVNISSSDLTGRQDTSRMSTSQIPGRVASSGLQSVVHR

[5] = molecular target: Glycogen synthase kinase-3 beta (Homo sapiens) (UniProt P49841)
Glycogen synthase kinase-3 beta (Homo sapiens), sequence (P49841 whole entry, looked up): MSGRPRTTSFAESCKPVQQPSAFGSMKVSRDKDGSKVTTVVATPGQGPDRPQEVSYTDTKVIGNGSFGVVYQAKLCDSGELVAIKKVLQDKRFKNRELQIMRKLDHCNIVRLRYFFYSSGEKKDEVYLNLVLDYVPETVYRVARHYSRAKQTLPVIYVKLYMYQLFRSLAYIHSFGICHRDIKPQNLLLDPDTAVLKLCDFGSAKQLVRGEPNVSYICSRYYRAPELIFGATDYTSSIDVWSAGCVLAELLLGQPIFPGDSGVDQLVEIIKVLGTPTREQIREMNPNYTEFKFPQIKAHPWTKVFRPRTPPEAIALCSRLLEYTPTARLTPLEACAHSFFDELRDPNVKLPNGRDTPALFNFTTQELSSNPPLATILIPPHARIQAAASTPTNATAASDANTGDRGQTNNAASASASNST

[6] = molecular target: Mitogen-activated protein kinase 1 (Homo sapiens) (UniProt P28482)
Mitogen-activated protein kinase 1 (Homo sapiens), sequence (P28482 whole entry): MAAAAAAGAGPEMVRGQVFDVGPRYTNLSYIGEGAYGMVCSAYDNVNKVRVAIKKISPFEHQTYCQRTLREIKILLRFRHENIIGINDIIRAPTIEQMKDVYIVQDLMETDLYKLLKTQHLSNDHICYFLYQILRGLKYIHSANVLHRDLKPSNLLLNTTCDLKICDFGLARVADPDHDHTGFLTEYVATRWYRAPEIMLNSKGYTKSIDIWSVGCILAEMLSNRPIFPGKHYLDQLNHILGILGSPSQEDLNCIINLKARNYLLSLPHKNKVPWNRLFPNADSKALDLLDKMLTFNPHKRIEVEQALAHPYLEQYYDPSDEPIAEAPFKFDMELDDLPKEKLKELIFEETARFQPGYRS

[7] = molecular target: T1, Aurora kinase A (Homo sapiens) (UniProt O14965)
T1 sequence (whole entry): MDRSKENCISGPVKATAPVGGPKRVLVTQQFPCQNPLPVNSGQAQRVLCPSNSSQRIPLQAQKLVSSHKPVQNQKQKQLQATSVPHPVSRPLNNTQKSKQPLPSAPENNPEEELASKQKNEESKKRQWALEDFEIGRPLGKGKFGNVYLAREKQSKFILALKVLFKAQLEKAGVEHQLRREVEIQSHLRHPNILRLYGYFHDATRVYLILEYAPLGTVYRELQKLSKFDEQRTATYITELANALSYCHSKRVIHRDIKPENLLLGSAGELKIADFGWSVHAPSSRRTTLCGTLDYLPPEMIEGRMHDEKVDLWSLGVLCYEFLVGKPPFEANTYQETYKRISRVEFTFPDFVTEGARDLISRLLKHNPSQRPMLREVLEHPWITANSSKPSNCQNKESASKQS

[8] = molecular target: T2, Transcription intermediary factor 1-alpha (Homo sapiens) (UniProt O15164)
T2 sequence (whole entry): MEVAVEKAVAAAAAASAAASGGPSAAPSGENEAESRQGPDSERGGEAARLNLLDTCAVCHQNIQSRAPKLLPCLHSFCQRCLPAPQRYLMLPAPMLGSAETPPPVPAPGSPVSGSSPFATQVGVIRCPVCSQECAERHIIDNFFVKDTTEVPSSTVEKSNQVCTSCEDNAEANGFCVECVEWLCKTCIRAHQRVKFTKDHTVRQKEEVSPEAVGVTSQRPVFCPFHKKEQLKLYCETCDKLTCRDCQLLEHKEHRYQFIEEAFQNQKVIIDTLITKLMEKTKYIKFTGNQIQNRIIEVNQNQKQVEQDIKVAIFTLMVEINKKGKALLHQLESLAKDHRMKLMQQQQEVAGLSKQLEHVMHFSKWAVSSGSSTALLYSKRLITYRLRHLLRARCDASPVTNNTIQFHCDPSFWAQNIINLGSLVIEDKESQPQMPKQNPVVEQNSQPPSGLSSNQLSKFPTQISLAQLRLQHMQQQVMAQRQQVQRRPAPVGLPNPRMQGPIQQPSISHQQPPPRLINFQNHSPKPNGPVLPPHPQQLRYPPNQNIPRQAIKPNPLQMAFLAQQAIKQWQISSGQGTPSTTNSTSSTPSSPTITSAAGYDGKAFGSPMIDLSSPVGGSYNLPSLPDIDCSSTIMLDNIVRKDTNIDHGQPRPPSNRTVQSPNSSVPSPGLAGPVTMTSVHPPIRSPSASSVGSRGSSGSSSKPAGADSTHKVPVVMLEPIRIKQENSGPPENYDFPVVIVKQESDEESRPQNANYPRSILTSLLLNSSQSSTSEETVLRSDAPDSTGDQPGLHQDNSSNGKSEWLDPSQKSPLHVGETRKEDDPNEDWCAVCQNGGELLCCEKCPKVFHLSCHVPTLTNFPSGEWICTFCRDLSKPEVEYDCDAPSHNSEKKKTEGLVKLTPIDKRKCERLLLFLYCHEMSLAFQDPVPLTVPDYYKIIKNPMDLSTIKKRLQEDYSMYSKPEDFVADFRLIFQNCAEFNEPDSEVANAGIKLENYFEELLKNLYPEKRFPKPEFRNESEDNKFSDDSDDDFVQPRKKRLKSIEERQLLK

Tyrosine-protein kinase ABL1 (Homo sapiens), sequence (P00519 whole entry): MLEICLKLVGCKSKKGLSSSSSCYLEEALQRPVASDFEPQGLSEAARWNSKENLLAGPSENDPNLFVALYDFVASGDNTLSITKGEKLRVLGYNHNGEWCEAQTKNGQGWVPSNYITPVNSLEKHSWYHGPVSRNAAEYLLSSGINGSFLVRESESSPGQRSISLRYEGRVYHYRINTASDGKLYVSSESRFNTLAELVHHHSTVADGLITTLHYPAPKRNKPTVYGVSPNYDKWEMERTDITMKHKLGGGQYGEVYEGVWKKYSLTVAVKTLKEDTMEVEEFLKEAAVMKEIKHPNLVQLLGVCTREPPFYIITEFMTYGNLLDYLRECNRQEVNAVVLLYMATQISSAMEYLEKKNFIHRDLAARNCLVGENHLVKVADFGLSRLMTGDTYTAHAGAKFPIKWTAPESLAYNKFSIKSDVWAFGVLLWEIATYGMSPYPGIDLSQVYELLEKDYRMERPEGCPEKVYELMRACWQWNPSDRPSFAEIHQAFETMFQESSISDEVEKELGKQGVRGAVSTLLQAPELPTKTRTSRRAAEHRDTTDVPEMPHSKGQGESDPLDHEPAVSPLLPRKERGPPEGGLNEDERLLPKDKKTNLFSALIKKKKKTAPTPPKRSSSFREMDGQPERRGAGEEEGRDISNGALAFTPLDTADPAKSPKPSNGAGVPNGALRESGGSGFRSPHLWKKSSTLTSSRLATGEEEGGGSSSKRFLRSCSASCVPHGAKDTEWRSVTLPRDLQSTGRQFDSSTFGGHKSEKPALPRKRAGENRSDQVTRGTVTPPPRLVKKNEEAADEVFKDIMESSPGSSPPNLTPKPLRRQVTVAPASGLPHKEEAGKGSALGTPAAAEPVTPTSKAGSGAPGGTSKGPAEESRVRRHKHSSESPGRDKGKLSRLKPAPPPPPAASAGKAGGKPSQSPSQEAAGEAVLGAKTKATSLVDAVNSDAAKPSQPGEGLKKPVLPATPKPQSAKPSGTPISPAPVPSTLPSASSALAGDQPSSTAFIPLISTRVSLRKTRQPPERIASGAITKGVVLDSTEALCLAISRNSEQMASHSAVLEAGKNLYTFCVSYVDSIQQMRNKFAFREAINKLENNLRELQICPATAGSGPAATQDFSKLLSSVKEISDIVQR

Row | Compound | ΔTm [1] | ΔTm [2] | ΔTm [3] | ΔTm [4] | ΔTm [5] | ΔTm [6] | ΔTm [7] | ΔTm [8]
1 | NC(=O)C(CCCN=C(N)CCl)NC(=O)c1ccccc1 (stereo not drawn) | 0.36 °C | -3.15 °C | 0.18 °C | -0.56 °C | 0.08 °C | 0.22 °C | -2.39 °C | 1.03 °C
2 | CC(c1cccc2ccccc12)n1cnc2c(=O)[nH]c(Cc3ccccc3)nc21 (stereo not drawn) | 0.22 °C | -5.4 °C | -0.82 °C | 0.84 °C | -1 °C | -0.16 °C | -3.08 °C | -1.81 °C
3 | O=C(Nc1cc(C(F)F)ns1)Nc1cc(F)ncc1CO | 0.52 °C | -1.44 °C | 0.5 °C | -0.49 °C | 1.08 °C | 0.14 °C | -1.82 °C | 0.59 °C
4 | COc1cc(Oc2ccnc3cc(OC)c(OC)cc23)ccc1NC(=O)NC(C)c1nccs1 (stereo not drawn) | 9.54 °C | -3.36 °C | – | 0.28 °C | -1.46 °C | -9.78 °C | -0.11 °C | -0.38 °C
5 | CSc1cccc(Nc2ncc3cc(-c4c(Cl)cccc4Cl)c(=O)n(C)c3n2)c1 | – | -0.42 °C | 0.94 °C | 0.35 °C | – | -1 °C | -0.33 °C | –
6 | CN(C)CCCCC(=O)Nc1ccc(NC(=S)NC(=O)c2ccc(C(C)(C)C)cc2)cc1 | 0.43 °C | -4.74 °C | 0.19 °C | 0.69 °C | 1.54 °C | 0.13 °C | -2.09 °C | -0.79 °C
7 | Nc1ccc(-c2cccs2)cc1NC(=O)c1ccc2nc(N3CCNCC3)ccc2c1 | 3.35 °C | -2.49 °C | 1.41 °C | 0.14 °C | 0.38 °C | -0.25 °C | -0.39 °C | -0.74 °C
8 | COc1ccc2nc3[nH]nc(C)c3c(NCCOCCO)c2c1 | 0.63 °C | -1.31 °C | 0.26 °C | 0.76 °C | 2.8 °C | -0.01 °C | 0.31 °C | -0.59 °C
9 | CCCOc1ccc(NC(=O)CN2CCN(C)CC2)cc1-c1nc(CC)c(CC)c(=O)[nH]1 | 0.61 °C | -1.93 °C | 0.23 °C | -0.21 °C | -0.28 °C | 0.66 °C | -2.39 °C | -1 °C
10 | CNCc1ccc(-c2[nH]c3cc(F)cc4c3c2CCNC4=O)cc1 | 0.58 °C | -1.77 °C | 0.36 °C | 0.56 °C | 5.05 °C | 0.13 °C | – | -0.05 °C
11 | COc1cc(C(=O)N2C[C@H](N)CC[C@@H]2C)cc2nc(-c3cc4cccnc4n3CC3CC3)n(C)c12 | 0.14 °C | 0.61 °C | 0.15 °C | -0.38 °C | -1.31 °C | -0.7 °C | -1.15 °C | 0.53 °C
12 | COc1ccccc1S(=O)(=O)Nc1ccc2c(c1)CN(C)C(=O)N2 | 0.3 °C | – | 0.12 °C | -0.3 °C | -0.34 °C | 0.22 °C | -2.31 °C | -0.41 °C
13 | Cc1c(NC(=O)c2cc(C(N)=O)nc3cc(F)ccc23)c(C(F)(F)F)nn1Cc1ccc(C#N)cc1 | 0.61 °C | -2.09 °C | 0.06 °C | 0.03 °C | 0.78 °C | 0.34 °C | -2.13 °C | 1.34 °C
14 | CN(CCOc1ccc(-c2ccc3c(c2)OCO3)cc1C(C)(C)C)CC(=O)O | 0.97 °C | -3.79 °C | -0.18 °C | -0.21 °C | -0.2 °C | 0.46 °C | -0.74 °C | -0.19 °C
15 | CN1CCN2c3c(cccc31)[C@@H]1CN(CCCC(=O)c3ccc(F)cc3)CC[C@@H]12 | -0.01 °C | -0.67 °C | -0.01 °C | -0.14 °C | -0.53 °C | 0.07 °C | -0.26 °C | 0.32 °C
16 | O=c1[nH][nH]c(=O)c2cc(OCc3ccsc3)ccc12 | 1.93 °C | -2.87 °C | 0.73 °C | -0.03 °C | 0.96 °C | 0.65 °C | -1.5 °C | 0.51 °C

Row | Compound | ΔTm [1] | ΔTm [2] | ΔTm [3] | ΔTm [4] | ΔTm [5] | ΔTm [6] | ΔTm [7] | ΔTm [8]
17 | C[C@@H]1CN(Cc2ncccn2)C[C@H]1c1nc2c(cnn2C2CCOCC2)c(=O)[nH]1 | 0.63 °C | -2.54 °C | 0.17 °C | -0.3 °C | 0.32 °C | 0.24 °C | -2.46 °C | 0.61 °C
18 | CC(C)Cc1nn(C)c(=O)c2c(SCCCO)n(Cc3cccc4ccccc34)cc12 | -3.82 °C and -3.97 °C | -4.1 °C and -4.31 °C | -0.96 °C and -1.96 °C | -8.7 °C and -11.7 °C | -0.77 °C and -4.36 °C | – | -2.79 °C and -2.11 °C | -0.87 °C and 0.82 °C
19 | FC(F)(F)Cn1cc(-c2ccncc2)c(-c2ccc(OCc3ccc4ccccc4n3)cc2)n1 | 1.54 °C | -3.29 °C | 0.14 °C | 1.23 °C | -1.19 °C | 0.65 °C | 0.56 °C | -0.98 °C
20 | CN1CCN(c2ccc3nc(-c4c(N)c5c(F)cccc5[nH]c4=O)[nH]c3c2)CC1 | – | -0.49 °C | 0.73 °C | 2.74 °C | 3.22 °C | -0.2 °C | 2.63 °C | -0.57 °C
21 | COc1cc(Nc2ncc(F)c(Nc3ccc4c(n3)NC(=O)C(C)(C)O4)n2)cc(OC)c1OC | 4.14 °C | -1.7 °C | 0.13 °C | -0.37 °C | 2.52 °C | -3.17 °C | – | -0.42 °C
22 | c1cncc(-c2cnn[nH]2)c1 | 0.48 °C | -1.91 °C | -0.01 °C | -0.01 °C | -0.3 °C | 0.24 °C | -1.49 °C | -0.2 °C
23 | CCNC(=O)NCCSC[C@H]1O[C@@H](n2cnc3c(N)ncnc32)[C@H](O)[C@@H]1O | 0.85 °C | -1.51 °C | 0.53 °C | 0.63 °C | -0.36 °C | -1.34 °C | -0.19 °C | -1.13 °C
24 | CC(C)Cn1c(=O)n(C)c(=O)c2c(C(=O)N3CC[C@@H](O)C3)c(Cc3ccnc4ccccc34)sc21 | -0.39 °C | 2.2 °C | 0.16 °C | 0.09 °C | -1.09 °C | 0.11 °C | -0.87 °C | 2.02 °C
25 | CN(Cc1cc(Br)cc(Br)c1N)C1CCCCC1 | -0.03 °C | -2.64 °C | -0.09 °C | -0.11 °C | -0.69 °C | – | -0.8 °C | 0.31 °C
26 | COc1cc2/c(=N/c3ccc(Br)cc3F)nc[nH]c2cc1OCC1CCN(C)CC1 | – | -0.83 °C | 0.52 °C | 1.25 °C | -0.61 °C | 0.07 °C | – | -1.14 °C
27 | O=C(NCc1ccc(Cl)cc1)C1CCN(S(=O)(=O)c2cc(Cl)cc(Cl)c2)CC1 | 0.35 °C | -2.83 °C | 0.17 °C | -0.37 °C | -1.43 °C | 0.06 °C | -1.55 °C | 0.02 °C
28 | O=C1c2ccccc2C(=O)c2oc(-c3ccccc3)nc21 | 0.27 °C | -2.65 °C | 0.44 °C | -0.2 °C | 0.18 °C | -0.09 °C | -2.45 °C | 1.13 °C
29 | CN(C)Cc1ccc(S(=O)(=O)n2ccc(/C=C/C(=O)NO)c2)cc1 | 0.75 °C | -1.99 °C | 0.61 °C | 0.25 °C | -0.79 °C | -0.07 °C | -0.28 °C | -1.27 °C
30 | O=C1/C(=N/Nc2ccc(S(=O)(=O)O)cc2)C(c2ccc([N+](=O)[O-])cc2)=NN1c1ccccc1 | 1.16 °C | -0.38 °C | -0.28 °C | 0.56 °C | -2.61 °C | 0 °C | -0.73 °C | -0.32 °C
31 | Nc1cc(F)ccc1NC(=O)c1ccc(CNC(=O)/C=C/c2cccnc2)cc1 | 0.72 °C | -1.97 °C | -0.55 °C | 0.17 °C | -1.09 °C | -3.81 °C | -0.25 °C | -1.2 °C
32 | COCc1nc2cnc3cc(-c4c(C)noc4C)c(OC[C@H]4CCNC4)cc3c2n1[C@H](C)c1ccccc1 | 0.66 °C | – | 0.15 °C | 0.02 °C | -0.25 °C | 0.32 °C | -1.27 °C | 1.49 °C
